Laboratory results reported in publication PMC4336329 (PLoS ONE, 2015).
About 14,000 (4.5%) of roughly 310,000 compounds showed an effect of 50% or more. Effects have a minus sign here. Only a selection was taken, and strong results are over-represented in it overall.

Molecular target: human ether-à-go-go-related gene (hERG) potassium channel (human, UniProt Q12809)
Assay: primary screen, population patch clamp on CHO cells stably expressing hERG; higher = less effect of the substance
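Further: peak tail current of the secondary pulse compared with the same well before compound.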

Sequence of human ether-à-go-go-related gene (hERG) potassium channel (Q12809 whole entry, looked up): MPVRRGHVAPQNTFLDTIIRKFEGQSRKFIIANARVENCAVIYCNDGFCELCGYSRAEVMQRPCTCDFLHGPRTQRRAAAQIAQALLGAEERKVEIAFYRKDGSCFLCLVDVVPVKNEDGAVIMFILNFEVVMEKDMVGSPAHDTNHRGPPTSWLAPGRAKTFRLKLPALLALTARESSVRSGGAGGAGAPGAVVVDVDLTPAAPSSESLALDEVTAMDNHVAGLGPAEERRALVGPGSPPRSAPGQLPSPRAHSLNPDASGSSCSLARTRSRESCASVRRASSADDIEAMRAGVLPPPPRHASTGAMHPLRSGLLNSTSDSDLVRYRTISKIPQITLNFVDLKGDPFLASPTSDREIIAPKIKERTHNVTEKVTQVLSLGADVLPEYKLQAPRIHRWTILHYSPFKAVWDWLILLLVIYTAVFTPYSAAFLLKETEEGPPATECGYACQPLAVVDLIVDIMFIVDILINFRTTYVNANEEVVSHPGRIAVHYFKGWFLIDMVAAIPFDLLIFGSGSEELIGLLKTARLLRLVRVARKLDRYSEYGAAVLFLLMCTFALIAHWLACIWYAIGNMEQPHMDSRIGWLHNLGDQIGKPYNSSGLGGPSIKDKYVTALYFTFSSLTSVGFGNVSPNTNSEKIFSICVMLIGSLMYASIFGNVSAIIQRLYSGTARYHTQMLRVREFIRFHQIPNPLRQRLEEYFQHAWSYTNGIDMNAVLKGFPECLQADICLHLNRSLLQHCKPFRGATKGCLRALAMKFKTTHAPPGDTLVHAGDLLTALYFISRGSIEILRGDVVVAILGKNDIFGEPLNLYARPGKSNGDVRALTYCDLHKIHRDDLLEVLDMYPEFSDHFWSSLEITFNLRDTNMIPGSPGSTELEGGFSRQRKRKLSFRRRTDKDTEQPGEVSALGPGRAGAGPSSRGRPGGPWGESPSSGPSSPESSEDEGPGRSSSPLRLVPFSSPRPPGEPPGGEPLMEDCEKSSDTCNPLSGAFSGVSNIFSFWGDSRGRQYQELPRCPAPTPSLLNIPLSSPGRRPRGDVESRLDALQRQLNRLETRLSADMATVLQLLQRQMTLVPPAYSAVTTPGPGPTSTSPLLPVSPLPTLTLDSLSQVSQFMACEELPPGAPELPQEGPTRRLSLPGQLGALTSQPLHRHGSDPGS

SMILES | hERG current change (%, negative = inhibition) at 10uM [%]
Cc1ccc(-c2nnc3c4ccccc4c(C)nn23)cc1S(=O)(=O)N1CCN(C)CC1 | -6.7
CN1CCN(Cc2nc(-c3cccs3)no2)CC1c1ccccc1 (stereo not drawn) | -8.45
CCc1nnc(NC(=O)CN2CCN(Cc3cccc(Cl)c3)CC2)s1 | -8.15
CCCCOC(=O)Nc1ccc(C(=O)OCCC)cc1 | -12.9
COc1cc([N+](=O)[O-])ccc1NC(=O)CN1CCN(C(=O)c2ccco2)CC1 | -78.4
Cc1nn(C(C)C(=O)NCCN2CCCCCC2)c(=O)c2nn(-c3ccccc3)c(C)c12 (stereo not drawn) | 21.6
CC(C)(/C=N/O)N(O)C=C1C=CC(=O)C=C1 | 5.81
CCOc1cc(CN2CCN(c3ccc(C(C)=O)cc3)CC2)ccc1OC | -23.5
CCCn1c(=O)c2c(nc3n2CC(C)CN3Cc2ccccc2)n(C)c1=O (stereo not drawn) | -39.4
CC(C)CCN1CCC(n2nccc2NC(=O)C2CCOC2)CC1 (stereo not drawn) | 15.3
COc1ccc(S(=O)(=O)N2CCCCC2)cc1NC(=O)CCc1nc2ccccc2c(=O)[nH]1 | 0.795
O=C1NC(c2ccccc2)=NC1(NS(=O)(=O)c1ccccc1)C(F)(F)F (stereo not drawn) | -3.5
COc1ccc(-c2[nH]ncc2CN2CCC(OCc3ccccc3)CC2)c(F)c1 | -80.7
CS(=O)(=O)Nc1ccc(C(=O)Nc2ccccc2-c2ccccc2)cc1 | -65.9
Cc1c(Cl)cccc1NC(=S)N(Cc1ccco1)C(C)c1ccccn1 (stereo not drawn) | -11
CC(Oc1ccc2c(-c3ccccc3)cc(=O)oc2c1)C(=O)N1CCC[C@@H]1C(N)=O (stereo partly drawn) | 1.14
O=c1[nH]c(O)c(N=Nc2cccc(S(=O)(=O)N3CCOCC3)c2)c(=O)[nH]1 | -73.7
Cc1ccc(S(=O)(=O)NCC(=O)N(CC(=O)NCc2ccco2)Cc2ccco2)cc1 | -23.5
COc1ccc(-c2[nH]c3ccccc3c2SCCNC(=O)c2cc3ccccc3oc2=O)cc1 | -0.175
CCCn1c(SCC(=O)N2CCN(C(=O)c3ccco3)CC2)nc2ccccc2c1=O | -82.8
COc1ccc(N2CCN(c3nc(Cl)nc(Nc4ccc(F)cc4)n3)CC2)cc1 | 7.8
O=C(c1cccc(S(=O)(=O)N2CCOCC2)c1)N1CCN(c2ccccc2)CC1 | -15.7
CC(C)=CCN1CCN(Cc2ccc(Oc3ncccn3)cc2)CC1CCO (stereo not drawn) | 9.1
C=CCn1c(COc2ccc(Cl)cc2)nnc1SCc1ccc(C#N)cc1 | -69.8
Cc1ccc(CS(=O)Cc2ccc(C(=O)NC3CCCCCC3)o2)cc1 (stereo not drawn) | 8.98
COC(=O)c1cc(C(=O)Nc2ccc(Cl)cn2)cc([N+](=O)[O-])c1 | -19
COc1cc(/C(C)=N/NC(=O)CN2CCN(S(=O)(=O)c3ccc(C)cc3)CC2)ccc1O | -11.6
